Most compounds without a hit are left out; they make up all but 9.5% or so of the library.
RE007 growth inh: qHTS Assay for Inhibitors of the HIV-1 protein Vpr. actives 0.21% (n = 360,000). S. pombe RE007 Vpr strain, BacTiter-Glo ATP luminescence, 24 h. Potency, µM (top dose mostly 92.2 µM), without a hit: top-dose activity change, negative = less growth, actives largely listed as inhibitors; active = well fitted falling curve with a large enough effect; inconclusive = small, poorly fitted or top-dose-only effect; inactive = no such curve, though single readings can be large or run the other way; note: % is set by controls: 0 for no effect and ±100 for the full control effect; nearly all actives have a fitted effect of over 50% in size
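Fission yeast RE007 carrying one integrated HIV-1 vpr copy, seeded at OD 0.01 in PMG+AL medium with 23 nL pinned compound. Grown 24 h at 30 degrees; viability read by BacTiter-Glo luminescence after 5 min.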
NS1 inh: qHTS Assay for Inhibitors of Influenza NS1 Protein Function. actives 0.4% (n = 270,000). Potency, µM (titrated, usually from 46.1 µM), for inactives: at the highest dose activity, positive = more growth; calls by dose curve; note: actives are rising curves; nearly all actives have a fitted effect of over 50% in size
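A cell-based growth assay was used: compounds that relieve NS1-induced slow growth of budding yeast raise OD600. Assay medium was yeast nitrogen base with ammonium sulphate and -URA supplement, pH 6.0, with 2% galactose.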
Pf growth 48h: Primary qHTS for delayed death inhibitors of the malarial parasite plastid, 48 hour incubation. Potency, µM (highest dose often 28.7 µM), inactives show at the top dose activity change, negative = inhibition, most hits filed as inhibitors. actives 5.9% (n = 310,000). P. falciparum luciferase growth in erythrocytes, 48 h; note: % is set by controls: 0 for no effect and ±100 for the full control effect
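Read-out is firefly luciferase luminescence from an integrated reporter in P. falciparum, so falling signal marks reduced parasite growth. Infected erythrocytes were at 2% hematocrit and 0.1% parasitemia (final) in Albumax-supplemented RPMI 1640.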
Pf growth 96h: Primary qHTS for delayed death inhibitors of the malarial parasite plastid, 96 hour incubation | Potency, µM (top dose mostly 28.7 µM), inactives show at the highest dose activity change, negative = inhibition, actives largely listed as inhibitors | P. falciparum luciferase reporter growth, 96 h | actives 6.9% (n = 320,000); note: % is set by controls: 0 for no effect and ±100 for the full control effect
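Readout is luminescence from an integrated firefly luciferase in P. falciparum. Red cells, 2% hematocrit and 0.05% parasitemia final, were cultured with compound through two parasite generations (96 hours) at 37 C, 5% CO2.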
SARS PLpro yeast: qHTS of Yeast-based Assay for SARS-CoV PLP. AID 485353, 2010. Potency, µM (doses to about 32.9 µM), for inactives: top-dose activity, positive = growth rescue, hits mostly activators. actives 0.19% (n = 330,000). S. cerevisiae expressing SARS-CoV PLpro, growth rescue; calls by dose curve; note: 0% is about no effect; nearly all actives have a fitted effect of over 55% in size
* marks the source's active call; other numbers are inactive results; ? = inconclusive; . = no result given; [ ] = dose if it differs, or a comment. Unless noted, calls come from the whole dose curve; as a rule, active = well fitted inhibition curve with a large enough effect; inconclusive = small, poorly fitted or top-dose-only effect, or another doubt; inactive = no such curve, though single readings can be large or run the other way. Potency is the fitted concentration of half-maximal effect.

SMILES	RE007 growth inh	NS1 inh	Pf growth 48h	Pf growth 96h	SARS PLpro yeast
CCN(CC)CCNC(=O)c1ccccn1	-10%	5%	-17%	-25%	3%
C#CCOCCOCCOCCNc1nc(N2CCOCC2)nc(N2CCN(C(=O)CCCCCCCCCCNC(=O)Cn3cc(CCCCCN)nn3)CC2)n1	10%	.	3.7µM*	?	-13%
Cc1ccc(C)c(S(=O)(=O)N2CCN(Cc3ccc(O)c4ncccc34)CC2)c1	2%	.	-12%	4.1µM*	?
CCOC(=O)/C=C/C(=O)Nc1ccc(S(=O)(=O)N2CCCCCC2)cc1	-25%	-2%	-9%	12µM*	1%
COc1ccc(N(C(=O)c2snc(C(N)=O)c2N)C(C(=O)NC2CCCCC2)c2ccc(C)o2)cc1 (configuration not stated)	3%	12%	8.3µM*	-21%	0%
Cc1ccc(Cn2c(=N)c(C#N)cc3c(=O)n4cccc(C)c4nc32)cc1	.	0%	10%	15µM*	0%
CCOC(=O)N1CCN(C(=O)C[C@@H]2C[C@@]3(C(=O)OC)CC(C)(C)CC=C3N(Cc3cccc4ccccc34)C2=O)CC1	30%	.	.	.	.
C(=C\c1ccccn1)/c1cccnc1	.	-2%	105%	107%	-3%
C/C(Cl)=C/Cc1c(C)[nH]c2c(ccc3ccccc32)c1=O	-9%	12%	0.19µM*	-32%	-1%
CCNc1nc(OC)nc(N2CCC(Cc3ccccc3)CC2)n1	19%	0%	-14%	13µM*	-11%
C[C@H](NC(=O)[C@@H]1Cc2ccccc2CN1C(=O)OC(C)(C)C)C(=O)NC1CCCCC1	-7%	-4%	?	13%	3%
Cc1ccc(NC(=O)CCNS(=O)(=O)c2ccccc2F)cc1S(=O)(=O)N1CCOCC1	1%	.	?	?	1%
CCCc1cc(=O)[nH]c2nnc(SCC(=O)Nc3ccc4c(c3)OCCO4)n12	-5%	.	21%	41%	-1%
O=S(=O)(c1ccc(F)cc1)N1CCN(C(=S)NCC2CCCO2)CC1 (configuration not stated)	0%	.	2.6µM*	2.1µM*	3%
Cc1ccc(-n2nc3ccc(N)cc3n2)cc1Cl	4%	8%	89%	4.1µM*	-1%
COc1ccccc1OC(=O)Cc1cccc2ccccc12	-9%	3%	-22%	10%	1%
Cn1cnnc1SCc1ccc(C(=O)N=Nc2c(O)n(Cc3ccc(Cl)cc3)c3ccccc23)cc1	-2%	?	2.3µM*	3.7µM*	2%
CN(C)CCCN(C(=O)c1ccc2c(c1)OCCO2)c1nc2ccc(Cl)cc2s1	.	-7%	10µM*	12µM*	-1%
CCOC(=O)c1c(NC(=O)CSc2nnc(CNc3ccc(F)cc3)o2)sc(C(C)=O)c1C	-8%	-20%	-16%	1.7µM*	-7%
COc1ccc(C(=O)NCc2c(C)nn(Cc3ccccc3)c2C)cc1S(=O)(=O)N1CCOCC1	3%	.	?	?	4%
C[N+]12CCC(CC1)C(=C(c1ccccc1)c1ccccc1)C2	8%	1%	0.74µM*	0.59µM*	-3%
Cc1ccc(S(=O)(=O)N(C)c2ccc(OC(=O)c3cccs3)cc2)cc1C	4%	.	-6%	-6%	2%
COc1cccc(OCCN2CCN(c3ncnc4c3cnn4-c3ccccc3)CC2)c1	7%	-13%	12µM*	9.3µM*	1%
Cc1n[nH]c(C)c1CCN	9%	-7%	?	.	-2%
C=CCC(NCc1ccco1)c1ccc(OC)cc1OC (configuration not stated)	.	6%	-12%	10µM*	5%
Cc1ccc(CNC(=O)c2ccc(CS(=O)(=O)c3ccccc3)o2)cc1	2%	-6%	8%	4.7µM*	-1%
O=C(CSc1nc(=O)n2ccccc2n1)N1CCCCCC1	-15%	.	-21%	3%	-4%
COC(=O)C1=C(c2ccc(F)cc2OCc2ccccc2)C[C@@H]2CC[C@H]1N2C(=O)NCc1ccc([N+](=O)[O-])cc1	-9%	.	12µM*	?	-9%
CN(C)C(=O)CSc1nc(-c2ccccc2)nc2c1CCCC2	-16%	-5%	?	9.3µM*	-12%
CSCCCNC(=O)c1ccc(OC2CCN(CCc3ccccc3)CC2)cc1	8%	1%	?	13µM*	0%
